Data: PubChem BioAssay (Tox21)
“And” between values parts separate entries of the source, which are not always exact repeats. Equal entries are not always repeated. Results filed as inconclusive are left out. Entries that show only a call come without a potency. Some compounds were tested as several samples or in several runs, with calls that do not always agree. The source made the active and inactive calls. Calls follow the shape of the dose curve; as a rule, active = well fitted curve in the direction sought with a large enough effect in the repeat runs; inconclusive = weak or mixed curves; inactive = no such curve, though single readings can be large; an effect the other way counts as inactive or inconclusive.

Legend:
[1] = A CellTox Green Cytotoxicity Assay to monitor cytotoxicity in HEK293 cells - 40 hour (AID 1224871); also: nearly all actives have a fitted effect of over 45% in size; also: potency is read from the fitted curve at half-maximal effect
How it was run: (§1)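 Tox21 screen in HEK293: membrane-impermeant cyanine dye fluoresces on binding dead-cell DNA; compound pinned 5 h post-seeding, plates held at 37 C, signal read repeatedly through 40 h.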

[2] = qHTS RealTime-Glo MT Cell Viability Assay in HEK293 cells - 16 hour (AID 1224872); also: nearly all actives have a fitted effect of over 50% in size; also: potency is read from the fitted curve at half-maximal effect
How it was run: (§2)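 Cells + reagent dispensed (600 cells/well, HEK293) → 5 h at 37 C/5% CO2 → 23 nL compound in DMSO pinned → 40 h at 37 C → luminescence read at 0, 8, 16, 24, 32, 40 h.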

[3] = qHTS RealTime-Glo MT Cell Viability Assay in HepG2 cells - 8 hour (AID 1224873); also: nearly all actives have a fitted effect of over 55% in size
How it was run: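 Real-time viability: cells seeded at 600 per well together with NanoLuc and cell-permeant prosubstrate, compounds added after 5 h incubation. Luminescence tracked at 0, 8, 16, 24, 32 and 40 h of exposure.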

[4] = qHTS RealTime-Glo MT Cell Viability Assay in HEK293 cells - 40 hour (AID 1224874); conditions: RealTime-Glo luminescence; max response: stronger effect = lower value; also: nearly all actives have a fitted effect of over 50% in size; also: potency is read from the fitted curve at half-maximal effect
How it was run: (§3)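 HEK293 + NanoLuc + prosubstrate, 600 cells/well; 5 h, 37 C/5% CO2; compound 23 nL in DMSO by pintool; 37 C; luminescence read at 0, 8, 16, 24, 32 and 40 h time points.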

[5] = A CellTox Green Cytotoxicity Assay to monitor cytotoxicity in HepG2 cells - 16 hour (AID 1224876); also: nearly all actives have a fitted effect of over 45% in size; also: potency is read from the fitted curve at half-maximal effect
How it was run: (§4)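 Measurements at 0, 8, 16, 24, 32 and 40 h of treatment captured CellTox Green fluorescence in HepG2 cells that had been co-plated with reagent and preincubated 5 h at 37 C/5% CO2.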

[6] = qHTS RealTime-Glo MT Cell Viability Assay in HepG2 cells - 32 hour (AID 1224877); also: nearly all actives have a fitted effect of over 55% in size; also: potency is read from the fitted curve at half-maximal effect
How it was run: (§5)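 Real-time, nonlytic viability: 600 HepG2 cells/well mixed with NanoLuc enzyme plus prosubstrate; 5 h settle, compound (DMSO) added by pintool; luminescence monitored over 40 h at 37 C.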

[7] = A CellTox Green Cytotoxicity Assay to monitor cytotoxicity in HepG2 cells - 24 hour (AID 1224878); also: nearly all actives have a fitted effect of over 45% in size; also: potency is read from the fitted curve at half-maximal effect
How it was run: as §4

[8] = A CellTox Green Cytotoxicity Assay to monitor cytotoxicity in HepG2 cells - 40 hour (AID 1224879); also: nearly all actives have a fitted effect of over 40% in size; also: potency is read from the fitted curve at half-maximal effect
How it was run: as §4

[9] = qHTS RealTime-Glo MT Cell Viability Assay in HEK293 cells - 0 hour (AID 1224880); also: top concentration of the series differs between compounds; nearly all actives have a fitted effect of over 45% in size
How it was run: as §3

[10] = A CellTox Green Cytotoxicity Assay to monitor cytotoxicity in HEK293 cells - 32 hour (AID 1224881); also: nearly all actives have a fitted effect of over 40% in size; also: potency is read from the fitted curve at half-maximal effect
How it was run: as §1

[11] = A CellTox Green Cytotoxicity Assay to monitor cytotoxicity in HepG2 cells - 0 hour (AID 1224882); also: nearly all actives have a fitted effect of over 35% in size; also: potency is read from the fitted curve at half-maximal effect
How it was run: as §4

[12] = A CellTox Green Cytotoxicity Assay to monitor cytotoxicity in HepG2 cells - 32 hour (AID 1224883); also: nearly all actives have a fitted effect of over 50% in size; also: potency is read from the fitted curve at half-maximal effect
How it was run: as §4

[13] = A CellTox Green Cytotoxicity Assay to monitor cytotoxicity in HEK293 cells - 8 hour (AID 1224884); also: nearly all actives have a fitted effect of over 35% in size; also: potency is read from the fitted curve at half-maximal effect
How it was run: as §1

[14] = qHTS RealTime-Glo MT Cell Viability Assay in HepG2 cells - 16 hour (AID 1224885); also: nearly all actives have a fitted effect of over 50% in size
How it was run: as §5

[15] = qHTS RealTime-Glo MT Cell Viability Assay in HEK293 cells - 24 hour (AID 1224886); also: nearly all actives have a fitted effect of over 50% in size; also: potency is read from the fitted curve at half-maximal effect
How it was run: as §2

[16] = qHTS RealTime-Glo MT Cell Viability Assay in HEK293 cells - 8 hour (AID 1224887); also: nearly all actives have a fitted effect of over 50% in size; also: potency is read from the fitted curve at half-maximal effect
How it was run: as §3

[17] = A CellTox Green Cytotoxicity Assay to monitor cytotoxicity in HEK293 cells - 16 hour (AID 1224888); also: nearly all actives have a fitted effect of over 35% in size
How it was run: as §1

[18] = qHTS RealTime-Glo MT Cell Viability Assay in HepG2 cells - 0 hour (AID 1224889); also: nearly all actives have a fitted effect of over 50% in size
How it was run: as §5

[19] = A CellTox Green Cytotoxicity Assay to monitor cytotoxicity in HEK293 cells - 24 hour (AID 1224875)
How it was run: as §1

Row | SMILES | Potency [1] | Potency [2] | Potency [3] | max response [4] | Potency [5] | Potency [6] | Potency [7] | Potency [8] | Potency [9] | Potency [10] | Potency [11] | Potency [12] | Potency [13] | Potency [14] | Potency [15] | Potency [16] | Potency [17] | Potency [18] | Potency [19] | Potency [4]
1 | Clc1nc(Cl)c(Cl)c(Cl)c1Cl | 43.9 µM (active) and inactive | inactive | inactive | 1.46% (inactive) and 24.5% (inactive) | inactive | inactive | inactive | inactive | inactive | inactive | inactive | inactive | inactive | inactive | inactive | inactive | inactive | inactive |  | 
2 | C=C(C)C1CC=C(C)CC1 (stereo not given) | inactive | inactive | inactive | 1.72% (inactive) and 5.41% (inactive) |  | inactive | inactive | inactive | inactive | inactive | inactive | inactive | inactive | inactive | inactive | inactive | inactive |  | inactive | 
3 | O=C(COc1ccc(Cl)cc1)N1CCN(Cc2ccc3c(c2)OCO3)CC1 | inactive | 38.9 µM (active) and inactive | inactive |  | inactive | inactive | inactive | inactive | inactive | inactive | inactive | inactive | inactive | inactive | 38.9 µM (active) | 38.9 µM (active) and inactive | inactive | inactive |  | 38.9 µM (active)
4 | C#C[C@]1(O)CC[C@H]2[C@@H]3CCC4=Cc5oncc5C[C@]4(C)[C@H]3CC[C@@]21C | 49 µM (active) |  |  |  | inactive |  | inactive | inactive |  | 49 µM (active) | inactive | inactive | inactive |  |  |  | inactive |  | inactive | 
5 | OC1CCCCCCCCCCC1 | inactive and 43.6 µM (active) | inactive | inactive | -5.96% (inactive) and 2.11% (inactive) | 38.9 µM (active) | inactive | 49.5 µM (active) and 43.6 µM (active) | 49.5 µM (active) | inactive | inactive and 43.6 µM (active) | inactive and 27.5 µM (active) | 44.1 µM (active) and 43.6 µM (active) | inactive and 43.6 µM (active) | inactive | inactive | inactive |  |  |  | 
6 | COc1ccccc1/C=C/C=O | inactive | inactive | inactive |  |  | inactive | inactive | inactive | inactive | inactive | inactive | inactive | inactive | inactive |  | inactive | inactive | inactive |  | 
7 | Nc1ncn([C@@H]2O[C@H](CO)[C@@H](O)[C@H]2O)c(=O)n1 | inactive | inactive | inactive | -27.7% (inactive) and 4.66% (inactive) |  | inactive | inactive | inactive | inactive | inactive | inactive | inactive | inactive | inactive | inactive | inactive | inactive | inactive |  | 
8 | CN(C)CCC=C1c2ccccc2CCc2ccccc21 | inactive | inactive | inactive |  | 24.5 µM (active) | inactive and 49 µM (active) | 38.9 µM (active) and 23.9 µM (active) | 55 µM (active) and 43.6 µM (active) and 26.8 µM (active) |  | inactive | inactive | 55 µM (active) and 43.6 µM (active) and 26.8 µM (active) | inactive | inactive | inactive | inactive | inactive |  | inactive | 
9 | O=C(c1ccccc1)c1ccc(O)cc1O | inactive | inactive | inactive | -11.1% (inactive) and -19.8% (inactive) | inactive | inactive | inactive and 38.9 µM (active) | inactive and 43.6 µM (active) | inactive | inactive | inactive |  | inactive | inactive | inactive | inactive | inactive | inactive | inactive | 
10 | CCCCC(CC)COC(=O)c1ccc(N(C)C)cc1 (stereo not given) | inactive | inactive | inactive |  | inactive | inactive | inactive | inactive | inactive | inactive | inactive | inactive | inactive | inactive | inactive | inactive | inactive | inactive |  | 
11 | CC(C)=CCC/C(C)=C\CO | inactive | inactive | inactive |  |  | inactive | inactive | inactive | inactive | inactive | inactive | inactive | inactive | inactive | inactive | inactive | inactive | inactive |  | 
12 | CCC(C)c1ccccc1O (stereo not given) | 34.4 µM (active) | inactive | inactive |  |  | inactive | inactive | 48.6 µM (active) | inactive | 38.6 µM (active) | inactive |  | inactive | inactive | inactive | inactive |  | inactive |  | 
13 | CN(C)CCN(Cc1cccs1)c1ccccn1 | inactive | inactive | inactive |  | inactive | inactive | inactive | inactive | inactive | inactive | inactive | inactive | inactive | inactive | inactive | inactive | inactive | inactive | inactive | 
